Our source for the outcome values is PubChem BioAssay AID588742 (Southern Research Specialized Biocontainment Screening …, 2011).

The whole screen tested about 1,800 compounds, of which about 410 (23%) were called active. The rule behind the calls is not given here. Not all results are given here. A call without a number means that no potency is given here. Potency and affinity values are given separately.

The experiment can be described thus: Vero cell cytotoxicity, cytotoxicity control for flavivirus capping enzyme inhibitors (AID 588742). Particulars: Vero cells viability, cytotoxicity counter-screen; series mostly up to 40 µM.
With `COc1ccc(-c2csc(/C(C#N)=C(\O)CSc3nccn3C)n2)cc1OC`, the compound was classed as inactive.

`CCOc1ccc(C(c2c(O)nc(SC)n(C)c2=O)c2c(O)nc(SC)n(C)c2=O)cc1`: the outcome was inactive.

As to `COC(=O)C1=C(C(=O)OC)C(c2cc(Br)ccc2O)c2sc(=O)[nH]c2S1` (configuration not stated), the call was inactive.

Consider `Cc1ccc(-c2c(C(=O)N/N=C/c3ccncc3)nnn2-c2nonc2N)cc1`, for which the outcome was inactive.

For the compound `COc1ccc(Cc2c(O)nc(SC)n(C(C)=O)c2=O)cc1`, the compound was classed as inactive.

As for `O=C(O)CN1C(=O)/C(=C\c2cccc(OCc3ccccc3)c2)SC1=S`, the outcome was inactive.

For `O=C(CC(c1ccccc1)c1ccccc1O)N1CCCC1` (configuration not stated), the compound was classed as inactive.

For the compound `O=C(O)c1ccc2c(c1Nc1ccccc1)C(=O)c1ccccc1C2=O`, the result was inactive.

For `Cc1sc(C(C2C(=O)CC(C)(C)CC2=O)C2C(=O)CC(C)(C)CC2=O)cc1[N+](=O)[O-]`, the compound was called inactive.

In the case of `O=C(O)c1cccc(NS(=O)(=O)c2ccc(-c3ccc(S(=O)(=O)Nc4cccc(C(=O)O)c4)cc3)cc2)c1`, the compound was classed as inactive.

In the case of `CCc1ccc(S(=O)(=O)ON2C(=O)c3ccccc3C2=O)cc1`, the result was inactive.

Take `O=C(c1ccccc1NS(=O)(=O)c1ccc([N+](=O)[O-])cc1[N+](=O)[O-])N1O[C@@H]2C=C[C@H]1C2`: the outcome was inactive.

Take `CCOc1ccc2c(c1)n([O-])c1c([n+]2=O)CCCC1`: the result was inactive.

With `COc1cc(C(=O)NC(C(=O)Nc2cccc(C(C)=O)c2)C(C)C)cc(OC)c1OC` (configuration not stated), the compound was classed as inactive.

As to `Cc1nn(CCc2nc(-c3ccco3)cs2)c2[nH]c(=O)cc(C(F)(F)F)c12`, the result was inactive.

As to `C/C(=N\Nc1cccc(C(=O)O)c1)c1ccc(Cl)s1`, the compound was classed as inactive.

For the compound `COC1=C(Br)C(=O)c2ncccc2C1=O`, the outcome was inactive.

`CC(C)c1ccc(NC(=O)COC(=O)CSc2nnc(N)s2)cc1`: the outcome was inactive.

Take `CC(/C=C1\SC(=S)N(c2ccc(C(=O)O)cc2)C1=O)=C\c1ccccc1`: the compound was classed as inactive.

Take `CN(C)c1cc(N/N=C\c2ccccc2)nc(N(C)C)n1`: the compound was classed as inactive.

Turning to `COc1ccc(OC)c2c(C)cc(N3CCCCCC3)nc12`, the compound was called inactive.

Take `O=C(O)CN1C(=O)/C(=C\c2cc(Br)ccc2OCc2ccccc2F)SC1=S`: the result was inactive.

In the case of `COc1cccc(CNC(=O)c2cccnc2Sc2ccc(C)cc2C)c1`, the compound was classed as inactive.

Regarding `O=C(CCN1C(=O)S/C(=C\c2ccccc2)C1=O)Nc1ccc(S(=O)(=O)Nc2nccs2)cc1`, the compound was classed as inactive.

Consider `CCS(=O)(=O)c1nc(S(=O)(=O)c2ccc(Cl)cc2)c(NCCCN2CCCC2=O)s1`, for which the result was inactive.

Take `[O-][n+]1c2ccccc2[n+]([O-])c2cc(O)ccc21`: the compound was called inactive.

In the case of `CC(C)c1cccc(-c2ccc3c(c2)S(=O)(=O)c2cccc(C(=O)O)c2C3=O)c1`, the compound was called inactive.

On to `COc1cc(/C=N/NC(=S)N/N=C/c2cc(OC)c(OC)c(OC)c2)cc(OC)c1OC`, for which the result was inactive.

On to `CN(C)c1ccc(N=Nc2ccc(S(=O)(=O)O)cc2)c2ccccc12`, for which the compound was classed as inactive.

Turning to `CC(=O)NC(CC(=O)OCC(=O)Nc1cc(S(=O)(=O)N2CCCCC2)ccc1C)c1ccccc1` (configuration not stated), the result was inactive.

As to `C#CCOc1ccc(/C=C2/C(=O)ON=C2C)cc1Br`, the outcome was inactive.

With `Cc1cc(C)c(S(=O)(=O)ON2C(=O)c3ccccc3C2=O)cc1C`, the call was inactive.

For `Cc1ccc(C)c(S(=O)(=O)/N=C2\C=C(NS(=O)(=O)c3ccccc3)C(=O)c3ccccc32)c1`, the compound was classed as inactive.

On to `O=C(OCCCN=C1NS(=O)(=O)c2ccccc21)c1ccc(F)cc1`, for which the outcome was inactive.

With `COc1cc(C2C(C#N)=C(N)OC3=C2C(=O)CC(C)(C)C3)cc([N+](=O)[O-])c1O` (configuration not stated), the call was inactive.

Consider `O=C(NN=Cc1cc(Br)c(O)c(Br)c1)c1ccccc1NS(=O)(=O)c1cccs1`, for which the compound was called inactive.

For the compound `CN(C)c1ccc(NC(=O)c2ccc(Cn3cc([N+](=O)[O-])cn3)cc2)cc1`, the result was inactive.

For `C/C(CCc1oc2c(Br)cc(Br)cc2c1-c1ccc(C)o1)=N\O`, the compound was called inactive.

With `CCCC(=O)OCCNc1cc(SCc2ccco2)c2nonc2c1[N+](=O)[O-]`, the compound was called inactive.

Regarding `CN(c1ccccc1)c1ccc(/C=C(/CCC(=O)O)c2nc3ccccc3s2)cc1[N+](=O)[O-]`, the result was inactive.

For the compound `CC(=O)OCCCNc1cc(SCc2ccco2)c2nonc2c1[N+](=O)[O-]`, the compound was called inactive.

For the compound `CC(=O)OCCNc1cc(SCc2ccco2)c2nonc2c1[N+](=O)[O-]`, the outcome was inactive.

With `COc1cc(/C=C2\C(=O)N(c3ccc(NC(C)=O)cc3)N=C2c2ccccc2)ccc1O`, the result was inactive.

Turning to `CCOc1ccc(N2C(=O)C(Cl)=C(Nc3ccccc3O)C2=O)cc1`, the compound was called inactive.

`C=CCOc1c(Br)cc(/C=C2/C(=O)ON=C2C)cc1OC`: the call was inactive.

On to `Cc1cc(C2C(=O)CC(=O)CC2c2ccccc2)on1` (configuration not stated), for which the compound was classed as inactive.

Regarding `COc1cc(/C=C2/C(=N)N3C(c4ccccc4)=CSC3=NC2=O)ccc1OCC(=O)O`, the compound was called inactive.

Consider `CCc1ccc(N=C2NC(=O)/C(=C/c3cc(Br)c(OCC(=O)O)c(OC)c3)S2)cc1`, for which the compound was called inactive.

Regarding `O=C1/C(=C/c2cccs2)SC(=S)N1NS(=O)(=O)c1ccccc1`, the compound was called inactive.

As to `CCCOC(=O)c1c(-c2ccc(C)cc2C)csc1NC(=O)C1C2CCC(O2)C1C(=O)O` (configuration not stated), the compound was called inactive.

Regarding `COc1cccc(-c2[nH]nc3c2C(c2ccoc2)C(C#N)=C(N)O3)c1` (configuration not stated), the result was inactive.

For the compound `O=S(=O)(O)c1cc2onnc2c2ccccc12`, the compound was called inactive.

In the case of `CC1CC(=O)C(C(C2=C(O)CC(C)CC2=O)c2ccccc2)=C(O)C1` (configuration not stated), the compound was classed as inactive.

With `Cc1[nH][nH]c(=O)c1C(c1ccc(-c2ccc(Cl)c(C(=O)O)c2)o1)c1c(C)[nH][nH]c1=O`, the compound was classed as inactive.

Regarding `Cc1[nH][nH]c(=O)c1C(c1ccc(-c2cccc(Cl)c2)o1)c1c(C)[nH][nH]c1=O`, the call was inactive.

`Cc1[nH]n(-c2ncc(-c3ccccc3)s2)c(=O)c1C(c1ccc(Br)cc1)C(C#N)C#N` (configuration not stated): the call was inactive.

`O=C(O)c1cc([N+](=O)[O-])c(Nc2cccc3ccccc23)c([N+](=O)[O-])c1`: the compound was called inactive.

Take `O=C1Nc2ccc(F)cc2C12Nc1ccccc1-c1nnc(SCc3ccccc3Cl)nc1O2` (configuration not stated): the outcome was inactive.

Regarding `CCc1ccc([C@@H]2CC=C(C(=O)O)[C@H](c3ccc(Cl)cc3)N2S(=O)(=O)c2ccc(C)cc2)cc1`, the compound was classed as inactive.

`O=C(O)[C@H](Cc1ccccc1)N1C(=O)c2c(Cl)c(Cl)c(Cl)c(Cl)c2C1=O`: the call was inactive.

For the compound `Cc1cc(C)c2nc(N3C(=O)C(O)=C(C(=O)c4ccco4)C3c3cccc(O)c3)sc2c1` (configuration not stated), the outcome was inactive.

Turning to `COc1ccc(CNC(=O)CCCC2=NS(=O)(=O)c3ccccc3N2)cc1`, the outcome was inactive.

Turning to `Cc1[nH]n(-c2ccccc2)c(=O)c1C(c1ccccc1[N+](=O)[O-])C(C#N)C#N` (configuration not stated), the call was inactive.

On to `O=C1CCC/C1=C/Nc1ccc2c(c1)OCO2`, for which the call was inactive.

For the compound `N#Cc1c2c(c(-c3ccco3)[nH]c1=O)CCCC2`, the compound was classed as inactive.

As to `Cn1c(=O)c([N+](=O)[O-])c(Oc2ccccc2)c2ccccc21`, the compound was called inactive.

Turning to `O=Nc1c(O)ccc2cc(S(=O)(=O)O)ccc12`, the outcome was inactive.

As for `COC(=O)c1cc(C(=O)OC)cc(N2C(=O)CC(NNC(=O)c3ccccc3Cl)C2=O)c1` (configuration not stated), the call was inactive.

On to `O=C(O)/C=C/C(=O)Nc1ccc(C2(c3ccc(NC(=O)/C=C/C(=O)O)cc3)c3ccccc3-c3ccccc32)cc1`, for which the compound was called inactive.

As to `CCCn1nc(NS(=O)(=O)c2cccc3nonc23)c2cc3cccc(C)c3nc21`, the result was inactive.

In the case of `Cc1ccc(/C=C2\SC(=S)N(NS(=O)(=O)c3ccc(C)cc3)C2=O)cc1`, the result was inactive.

Regarding `Cc1ccc(-c2nnc(Nc3ccc(CC(N)=O)cc3)c3ccccc23)cc1S(N)(=O)=O`, the outcome was inactive.

In the case of `Cc1nc(Nc2ccc(C(=O)O)cc2)nc(Nc2ccc(C(=O)O)cc2)c1[N+](=O)[O-]`, the result was inactive.

As for `CC1=CC(=O)C(Sc2ccc(C)cc2)=CC1=O`, the result was inactive.

For the compound `O=C(CCN1C(=O)/C(=C/c2ccc3c(c2)OCO3)SC1=S)Nc1cccc(C(=O)O)c1`, the call was inactive.

In the case of `COc1ccc2nc(N3CCC(O)CC3)c(C#N)cc2c1`, the result was inactive.

As for `CCOC(=O)c1c(=O)n(O)c2ccc(C)cc2[n+]1[O-]`, the compound was classed as inactive.

Consider `Cc1ccc(-c2ccc(/C=C3\C(=O)ON=C3c3ccccc3)o2)c([N+](=O)[O-])c1`, for which the compound was called inactive.

On to `COc1ccc(/C=C2\C(=O)ON=C2c2ccccc2)cc1OC`, for which the call was inactive.

Take `COc1cccc(/C=C2/C(=O)NN(c3ccc(C)c(C)c3)C2=O)c1`: the outcome was inactive.

With `CCOc1cc(/C=N/N=C2/NC(=O)C(CC(=O)O)S2)ccc1OCc1ccc(Cl)cc1` (configuration not stated), the compound was called inactive.

Regarding `Cn1cc([N+](=O)[O-])c(C(=O)N(Cc2ccccc2)Cc2ccccc2)n1`, the result was inactive.

As to `COc1ccc(Br)cc1/C=C/C(=O)NC(=S)Nc1ccc(Cl)c(C(=O)O)c1`, the call was inactive.

As for `CNc1ccc(Br)cc(C(=O)/C=C/c2cccc(OC)c2OC)c1=O`, the outcome was inactive.

In the case of `CC1(C)CC(=O)C(C(C2=C(O)CC(C)(C)CC2=O)c2ccc(O)c([N+](=O)[O-])c2)=C(O)C1`, the compound was called inactive.

As for `O=C(O)/C(=C\c1c(C(=O)O)[nH]c2cc(Cl)cc(Cl)c12)c1ccccc1`, the result was inactive.

`Oc1c(Br)cc(/C=N/n2c(-c3ccccc3)n[nH]c2=S)cc1Br`: the result was inactive.

As to `CCOCCCNC(=O)CC1Oc2ccc(C)cc2NC1=O` (configuration not stated), the result was inactive.

For `Cc1ccc(CC(CC(=O)Nc2cccc(C(F)(F)F)c2)C(=O)O)cc1` (configuration not stated), the compound was called inactive.

Turning to `O=C1CCCC/C1=C/Nc1ccc2c(c1)OCO2`, the call was inactive.

On to `CC(=O)Oc1ccc(/C=C2/C(=O)N(c3ccccc3)N=C2C)cc1`, for which the result was inactive.

With `COC(=O)CC1=NN(c2ccccc2)C(=O)/C1=C\c1ccc(OC)cc1`, the result was inactive.

For `Cc1ccc(C2C(C#N)=C(N)Oc3nc(-c4ccccc4)[nH]c32)o1` (configuration not stated), the compound was called inactive.

Turning to `O=C1C(Cl)=C(NCCc2ccccc2)C(=O)c2ccccc21`, the compound was classed as inactive.

For the compound `COc1cccc(/C=C2\SC(=S)N(C(C(=O)O)c3ccccc3)C2=O)c1OC` (configuration not stated), the result was inactive.

In the case of `COc1cc2c3c(c1)-c1c(sn(-c4cc(OC)ccc4OC)c1=S)C(C)(C)N3C(=O)C2=O`, the compound was classed as inactive.

Regarding `C#CCOc1c(Br)cc(/C=C2/C(=O)ON=C2C)cc1OCC`, the result was inactive.
